D2 antag: antagonizes the human D2 dopamine receptor. P14416. HEK293 TREx D2 cells, calcium flux, dopamine EC80. inhibition, % at 10 µM. actives 2% (n = 340,000); in the data active means inhibition above about 30%; inactive means below that, where a call was filed; further: 0% is about no effect
Target sequence (P14416 whole entry, looked up): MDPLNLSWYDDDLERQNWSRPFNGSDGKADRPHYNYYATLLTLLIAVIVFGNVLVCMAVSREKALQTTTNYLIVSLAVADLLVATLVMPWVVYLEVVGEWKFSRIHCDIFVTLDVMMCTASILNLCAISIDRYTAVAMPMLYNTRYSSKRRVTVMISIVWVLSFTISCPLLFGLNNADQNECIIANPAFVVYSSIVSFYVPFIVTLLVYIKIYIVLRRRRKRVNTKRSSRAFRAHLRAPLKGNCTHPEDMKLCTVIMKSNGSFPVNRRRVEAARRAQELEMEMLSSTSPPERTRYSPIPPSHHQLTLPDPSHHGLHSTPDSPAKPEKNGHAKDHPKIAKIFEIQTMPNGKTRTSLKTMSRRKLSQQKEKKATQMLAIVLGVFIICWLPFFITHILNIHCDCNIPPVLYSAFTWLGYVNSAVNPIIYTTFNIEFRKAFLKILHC
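Dopamine at EC80 is the agonist stimulus; test compounds precede it by 180 s. Calcium flux read kinetically in a force-coupled, inducible HEK293 T-REx D2 cell line.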
D2 ag-1: D2 dopamine receptor (human) agonism | P14416 | HEK293 T-REx D2 cells, calcium flux agonist mode | activation, % at 2 µM | actives 0.53% (n = 340,000) | AID 485358;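 active means activation over 3 SD above normal in the single-dose calcium agonist read, cut at about 30% in these data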; further: 0% is about no effect
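In this primary screen, compounds producing a positive calcium signal within 180 s of addition to tetracycline-induced, force-coupled HEK293 Trex D2 cells are flagged; cells are dye-loaded with a no-wash calcium kit beforehand.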
D2 PAM-1: positively modulates the human D2 dopamine receptor allosterically. potentiation, % at 10 µM. P14416. actives 0.34% (n = 340,000). AID 485347. HEK293 T-REx D2, calcium flux, EC20 dopamine potentiation;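 active means potentiation over 3 SD above the plate norm, cut at about 30% in these data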; further: 0% is about no effect
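Using a no-wash calcium dye in inducible, force-coupled HEK293 Trex cells expressing D2, we tracked fluorescence each second for 180 s after compound, then for 180 s after EC20 dopamine to detect augmented signalling.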
D2 ag-2: activates the human D2 dopamine receptor; P14416; DiscoveRx PathHunter D2 beta-arrestin, luminescence, 90 min; 100% = 57 uM dopamine signal; activation, % (concentration not given with the values); actives 0.084% (n = 360,000); in the data active means activation above about 40%; inconclusive means between about 15% and that limit
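DiscoveRx PathHunter D2 beta-arrestin cells (2,100/well) attached overnight, then compound-stimulated 90 min at 37 C in HBSS/10 mM HEPES/0.1% Tween-20 buffer; beta-galactosidase complementation read by luminescence after 1 h at ambient temperature. Dopamine 57 uM final (EC100) as control.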
D2 PAM-2: human D2 receptor positive allosteric modulation. DiscoveRx D2 beta-arrestin cells, luminescence, 90 min; 100% = 57 uM dopamine signal. AID 624464. actives 0.23% (n = 360,000). P14416. potentiation, % (no concentration beside the values); in the data active means potentiation above about 50%; inconclusive means mostly about 30% to 49%
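PathHunter beta-arrestin assay in DiscoveRx D2 cells. Compounds were added with an EC20 of dopamine (50 nM final) for 90 min at 37 deg C. Luminescence was read 1 h after detection reagent, with 57 uM dopamine as the EC100 control.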
The depositor's hits bear a star; ? = inconclusive; · = not tested or not shown. Compounds with a hit are over-represented: about 2.4% of the library has one in this group of screens.

SMILES | D2 antag | D2 ag-1 | D2 PAM-1 | D2 ag-2 | D2 PAM-2
CCOc1ccc(C2c3c(oc4ccc(C)cc4c3=O)C(=O)N2c2nc(C)c(C)s2)cc1OC (stereo unspecified) | · | · | 3 | · | ·
N#Cc1ccccc1OCCCN1CCC(Cc2ccccc2)CC1 | 85* | 0 | -27 | 0 | -7
COc1cccc(NC(=O)CSc2nc3c(c(-c4ccco4)c2C#N)CCCC3)c1 | 14 | -1 | 42* | 4 | 5
COc1cc(/C=N/NC(=O)CCN2CCCCC2)ccc1O | -4 | 1 | -5 | 3 | -10
COCCCNC(=O)c1cc2c(=O)n3cccc(C)c3nc2n(C(C)C)c1=N | 34* | 1 | 6 | -2 | 22
COc1ccc(-c2cc(C(C)=O)c(C)n2CCC(=O)Nc2cccc(C)c2C)cc1 | · | 1 | 6 | · | ·
CN(c1ccccc1)S(=O)(=O)c1cccc(NC(=O)CC(C)(C)C)c1 | -6 | -1 | 4 | 0 | -9
O=C1CCCC/C1=C/Nc1cccc(C(F)(F)F)c1 | 34* | 0 | 0 | -2 | -3
Cc1cc(S(=O)(=O)Nc2ccc3c(c2)n(C)c(=O)n3C)ccc1F | -5 | 0 | 106* | -4 | -1
CC(=O)NC(=S)Nc1ccccc1C(=O)Nc1ccccc1 | 47* | 2 | 6 | -5 | -19
COc1ccc(Cn2c(=O)n(Cc3ccco3)c(=O)c3oc4ccccc4c32)cc1 | · | · | 3 | · | ·
Cc1c(O)ccc(NC(=O)/C=C/c2ccccc2)c1C | 35* | 0 | -9 | 1 | 1
Nc1c(-c2nc(-c3cccs3)no2)nnn1-c1cccc(Cl)c1 | · | 0 | 13 | · | ·
CCN(CC(=O)Nc1c(F)cccc1F)C(=O)c1ccc(N2CCCC2)c([N+](=O)[O-])c1 | 31* | 0 | 8 | -9 | -25
CCN(CC)c1ccc2cc(-c3nnc(-c4ccncc4)o3)c(=O)oc2c1 | 66* | 88* | · | -1 | -12
COc1cc(C(=O)NCC(c2ccco2)S(=O)(=O)c2cccs2)cc(OC)c1OC (stereo unspecified) | · | 1 | -6 | · | ·
Cn1c(Cc2ccccc2)nnc1SCC(=O)N1CCOCC1 | -23 | 1 | 3 | -2 | -3
CCNc1ccc2noc3c2c1C(=O)c1ccccc1-3 | · | · | · | 11 | 70*
CCOc1ccccc1NC(=O)COC(=O)c1ccccc1SCC(=O)N1CCCC1 | 1 | 0 | 2 | 6 | 8
COc1ccc(C(=O)NC2CC3CCCC(C2)N3Cc2ccccc2)cc1OC (stereo unspecified) | 82* | 0 | -31 | -5 | -5
COc1ccc2c(c1)c1c(c(=O)n(-c3cc(Cl)ccc3C)c(=O)n1CC(=O)N1CCCC1)n2C | · | 0 | · | · | ·
N#C/C(=C\c1ccccc1C(F)(F)F)C(=O)Nc1ccccc1 | -4 | 0 | 6 | 1 | 7
NC(=S)N=Nc1c(O)n(Cc2ccc(F)cc2)c2ccccc12 | 19 | 0 | -1 | -1 | -4
CCC(=O)c1ccccc1OCCN1CCN(CC)CC1 | 38* | -1 | -20 | 1 | -13
COc1ccc(-c2nnc(SCC(=O)NCc3ccccc3)nc2-c2ccc(OC)c(OC)c2)cc1OC | · | 0 | 14 | · | ·
SMILES | D2 antag | D2 ag-1 | D2 PAM-1 | D2 ag-2 | D2 PAM-2
COc1ccc(CNc2ncnc(N)n2)cc1 | 14 | 1 | -6 | -1 | 4
Cc1cc(F)ccc1Oc1cc(NN2CCCCC2)c([N+](=O)[O-])cc1[N+](=O)[O-] | 30* | 0 | 1 | 0 | -6
O=c1c2ccccc2nc(-c2ccc(Cl)cc2)n1CCCCOc1ccc(F)cc1 | · | 3 | 8 | · | ·
CNC(=S)NC1CC2CCCC(C1)N2Cc1ccc(C)cc1 (stereo unspecified) | 81* | 0 | -25 | -4 | -20
Cc1cc(Cl)ccc1NC(=O)CCS(=O)(=O)c1ccc2c(c1)CC(C)N2C(=O)C1CC1 (stereo unspecified) | · | · | -22 | · | ·
COc1ccc(NC(=O)CSC2=C(C#N)C(c3ccco3)C3=C(CCCC3=O)N2)c(OC)c1 (stereo unspecified) | 5 | 0 | 10 | 0 | -1
COC(=O)c1ccc(CN2C(=O)c3ccccc3C2=O)cc1 | -10 | 0 | 3 | 1 | 1
N#Cc1c(N2CCN(C(=O)c3ccco3)CC2)nc(-c2ccccc2)c2c1CCCC2 | 32* | 1 | 2 | -4 | -12
CC1CCCC(C)N1C(=O)CN1C(=O)C(C)(C)Oc2ccc(C(=O)NC3CCCC3)cc21 (stereo unspecified) | 33* | -1 | -7 | -2 | -5
Cc1ccc(-c2nnc(NC(=O)Cc3ccc(F)cc3)o2)c(C)c1 | 67* | -1 | -27 | -4 | -21
N#Cc1nc(COc2ccccc2Cl)oc1NCc1ccc(F)cc1 | 3 | 0 | -5 | -1 | -8
COc1ccc2c(c1)CC(C(=O)N1CCC(C(N)=O)CC1)CO2 (stereo unspecified) | · | · | 4 | · | ·
CCOC(=O)c1cccnc1SCc1cc(=O)n2ccccc2n1 | 7 | -1 | 3 | 1 | -8
COc1ccc(-n2nc([N+](=O)[O-])c(=NC3CCN(Cc4ccccc4)CC3)n2O)cc1 | 71* | 0 | -49 | ? | 16
COCCNC(=O)CSc1nnc(-c2ccc(OC)c(OC)c2)c(-c2ccc(OC)c(OC)c2)n1 | · | 1 | 5 | · | ·
CCc1ccccc1NC(=O)CSc1nc2ncccc2o1 | · | 1 | -6 | · | ·
O=C(CCl)Nc1cccc(S(=O)(=O)NC2=NCCCCC2)c1 | · | · | · | -1 | -2
Cc1ccc(Cl)cc1N1CCN(C(=O)c2cn(C)c3ccc(S(=O)(=O)N4CCCC4)cc3c2=O)CC1 | · | 0 | -8 | · | ·
Cc1cc(C)c2ccc(N)nc2c1O | -14 | 1 | -6 | 0 | -11
COc1ccc([C@H]2CC(=O)C=C(c3ccc(F)nc3)C2)cc1OC | 4 | 0 | -6 | 1 | 2
CC(=O)c1ccc(OCCCOc2cccc3cccnc23)cc1 | 13 | -1 | 0 | -5 | -2
O=C(NC1CCCCC1)c1ccc(-n2cncn2)c([N+](=O)[O-])c1 | · | · | · | 0 | -1
CNC(=O)C1CCC(Cn2c(=O)[nH]c3ccsc3c2=O)CC1 (stereo unspecified) | · | -2 | 2 | · | ·
O=[N+]([O-])c1ncccc1OCc1ccccc1Br | 34* | -1 | -11 | -4 | -5
COc1ccc(Br)cc1CNc1ccc(O)cc1 | 13 | -1 | · | 10 | 55*
SMILES | D2 antag | D2 ag-1 | D2 PAM-1 | D2 ag-2 | D2 PAM-2
Cc1ccc2c(nc3s/c(=C\c4ccc(-c5ccccc5C(=O)O)o4)c(=O)n32)c1C | -8 | 40* | -9 | -4 | -5
COCCCN1C(=O)c2ccc(C(=O)NCc3ccccn3)cc2C1=O | -4 | 0 | 32* | 1 | -15
O=C(NC1CCCCC1)c1ccc2c(c1)OCCO2 | 5 | -1 | 0 | 2 | 2
CCN(CC)c1ccc(NC(=O)C2CC(=O)N(Cc3ccccc3)C2)cc1 (stereo unspecified) | 1 | 0 | 3 | 4 | -1
Cc1ccccc1NS(=O)(=O)c1ccc(C2CNC(=O)C2)cc1 (stereo unspecified) | 66* | 1 | · | 0 | -4
CC1=C(C(N)=O)C(c2cccc(Br)c2)n2nc(SCc3ccccc3Cl)nc2N1 (stereo unspecified) | · | 1 | 5 | · | ·

Screening data: PubChem, National Center for Advancing Translational Sciences (NCATS)
